From PubChem BioAssay AID1851 (National Center for Advancing Translational Sciences (NCATS), 2009)
About 4,000 (25%) of roughly 16,000 compounds were called active. About 26% were inconclusive and are not listed. The call rests on the fitted dose curve; in most records, active means well fitted curve in the direction sought with a large enough effect; inconclusive means small, poorly fitted or top-dose-only effect, or effect the other way; inactive means no such curve, though single readings can be large or run the other way. Only a sample is shown.

Each compound was assayed against Cytochrome P450 2C9 (Homo sapiens) (UniProt P11712) (assay: Cytochrome panel assay with activity outcomes). Settings: recombinant CYP, pro-luciferin dealkylation, luminescence, p450-cyp2c9; series mostly up to 57.1 µM.
Chain of Cytochrome P450 2C9 (Homo sapiens) (P11712 whole entry, looked up): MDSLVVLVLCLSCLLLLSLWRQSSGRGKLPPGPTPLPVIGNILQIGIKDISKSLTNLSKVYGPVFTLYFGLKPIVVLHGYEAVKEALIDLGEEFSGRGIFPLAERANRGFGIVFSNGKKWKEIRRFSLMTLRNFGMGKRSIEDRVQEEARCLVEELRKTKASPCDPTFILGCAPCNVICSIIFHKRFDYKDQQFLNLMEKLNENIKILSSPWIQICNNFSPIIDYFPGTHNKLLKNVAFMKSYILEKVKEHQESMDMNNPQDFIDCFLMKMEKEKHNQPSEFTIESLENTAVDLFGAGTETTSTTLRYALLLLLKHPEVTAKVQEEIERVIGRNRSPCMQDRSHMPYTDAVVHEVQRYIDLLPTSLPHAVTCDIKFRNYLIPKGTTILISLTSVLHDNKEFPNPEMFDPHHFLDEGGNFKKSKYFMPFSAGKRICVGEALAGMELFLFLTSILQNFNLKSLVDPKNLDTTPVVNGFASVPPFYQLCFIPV
On the % scale 0 is the no-effect control and ±100 the full control effect.

AC50, inactive:
C#CCSc1nnc(-c2sc3ccccc3c2Cl)o1
O=C1S/C(=C/c2ccc(N3CCOCC3)o2)C(=O)N1Cc1ccc(F)cc1
COc1ccccc1CN1CCCC2(CCN(C(=O)c3cccn3C)CC2)C1
Cc1nc(N/N=C/c2ccccc2)nc(N(C)c2ccccc2)c1[N+](=O)[O-]
N[C@H](Cn1ccc(=O)n(Cc2ccccc2C(=O)O)c1=O)C(=O)O
O=C(c1cc(C(F)(F)F)cc(C(F)(F)F)c1)N1CCC[C@@]2(CCN(Cc3ccccc3)C2)C1
O=S(=O)(c1ccccc1)N1CCC2(CCN(c3ncccn3)CC2)CC1
CC(=O)[C@H]1CC[C@@H]2[C@H]3CC=C4C[C@@H](O)CC[C@]4(C)[C@H]3CC[C@]12C
Nc1cc(=O)[nH]c(N)n1
C[C@@H](CCc1ccccc1)NC[C@H](O)c1ccc(O)c(C(N)=O)c1
Cn1c(=O)c(-c2ccc(F)cc2)nc2cnc(Oc3ccccc3)nc21
O=C(Oc1ccccc1)N1CCC2(CC1)CN(c1ccccn1)C2
COC(=O)N1CCC[C@@]2(CCN(C(=O)Nc3cccc(C#N)c3)C2)C1
C[C@@H](Cc1ccccc1)Nc1ncnc2c1ncn2[C@@H]1O[C@@H](CO)[C@H](O)[C@@H]1O
C=C1CC[C@H](O)C/C1=C/C=C1\CCC[C@]2(C)[C@H]1CC[C@H]2[C@@H](C)/C=C\[C@@H](C)C(C)C
Cc1cc(C)cc(NC(=O)C/C(N)=N/O)c1
CC(=O)Nc1ccc2c(c1)OCCOCCOc1cc(NC(C)=O)ccc1OCCOCCOCCO2
c1ccc2nc(C3=NCCN3)ccc2c1
COCC(=O)N1CCC[C@@]2(CCN(c3ncccn3)C2)C1
CC(C)Cc1nnc(NC(=O)c2ccc([N+](=O)[O-])cc2)s1

AC50, active:
c1ccc(-c2noc(CSc3nnnn3C3CCCCC3)n2)cc1 3.55 µM
Cc1o[nH]c(=O)c1CC[C@H](N)C(=O)O 10 µM
COc1ccccc1CNc1nc(-c2cccnc2)nc2ccccc12 1 µM
CC(=O)c1cccc(NS(=O)(=O)c2ccc(N/C=C\C(=O)c3ccc(F)cc3)cc2)c1 2.82 µM
Cc1cc(N2C(=O)C(O)=C(C(=O)c3ccco3)C2c2ccc(O)cc2)no1 (stereo not drawn) 11.2 µM
CCOC(=O)c1cc2sc(C)cc2n1CCCN1C(=O)c2ccccc2C1=O 3.55 µM
Cc1nc2ccccc2c(=O)n1NC(=O)c1ccccc1Cl 7.94 µM
O=C(CCCCn1c(=O)c2ccccc2n(CC(=O)NC2CCCC2)c1=O)NC1CCCC1 10 µM
CC1CCN(c2cc(N3CCC(C)CC3)c([N+](=O)[O-])cc2/C=C(\C#N)c2nn(-c3ccccc3)c(N)c2C#N)CC1 0.224 µM
O=C(c1cccc(F)c1)N1CCC2(CC1)CN(c1ccncc1)C2 5.01 µM
O=C(Cc1ccccc1)Nc1nc2ccc(Cl)cc2c2nc(-c3ccco3)nn12 3.16 µM
Cc1cccc(NC(=O)N(Cc2nc3ccccc3c(=O)[nH]2)C2CCCC2)c1 5.62 µM
COc1cccc(Cn2c(=O)cnc3cnc(Nc4cccc(OC)c4)nc32)c1 2 µM
CCn1c(COc2ccccc2)nnc1SCC(=O)c1cccc([N+](=O)[O-])c1 22.4 µM
CN(C)c1ncc2nc(CCc3ccccc3)c(=O)n(Cc3cccs3)c2n1 15.8 µM
CCCC[C@@H]1C[C@H]1C(NC(=O)c1cccs1)c1ccccc1C(F)(F)F (stereo partly drawn) 1 µM
O=C1C(=O)c2ccccc2C(O)=C1C(CCc1ccccc1)C1=C(O)c2ccccc2C(=O)C1=O 3.16 µM
COc1ccc(NC(=O)CSc2ccc3c4c(cccc24)C(=O)c2ccccc2-3)cc1 0.562 µM
CC(=O)c1ccc(NC(=O)C2(c3ccccc3)CCOCC2)cc1 5.01 µM
Cc1ccc(CNCC(O)(c2ccc(F)cc2)c2ccc(F)cc2)cc1 25.1 µM

activity, negative = inhibition, inactive:
CN(C)C(=O)c1ccc(-c2nc(NCc3ccccc3)c3ccccc3n2)cc1 -4.46% [at 2.29 µM]
CC(C)=CCNc1ncnc2nc[nH]c12 -9.02% [at 11.4 µM]
CNc1nc(-c2ccccc2OC)nc2ccccc12 7.89% [at 2.29 µM]
CCCn1cnc2c(SCC(=O)O)nc(N)nc21 3.25% [at 11.4 µM]
[Cu].[O-]/N=C1/C(=[OH+])Nc2ccccc21.[O-]Nc1c(O)[nH]c2ccccc12 -2.92% [at 11.4 µM]
NNC(=O)c1ccc[n+](CCc2ccccc2)c1 -1.12% [at 11.4 µM]
NS(=O)(=O)c1ccc(N=Nc2nc3[nH]c(=O)[nH]c(=O)c3[nH]2)cc1 0.503% [at 11.4 µM]
Cc1cnc(CNc2ncncc2-c2ccccc2C#N)cn1 -5.28% [at 2.29 µM]
CN(C)c1ccc(/C=N\NC(=O)c2cnc3ccccc3c2)cc1 -6.78% [at 11.4 µM]
CCON=C1C(C)(C)C(C)(C)C(C)(C)C1(C)C 4.67% [at 11.4 µM]
Clc1ccc2c(NCCNC3CCCCC3)ccnc2c1 -4.74% [at 11.4 µM]
O[C@@H](c1cc(C(F)(F)F)nc2c(Cl)cc(Cl)cc12)[C@@H]1CCCCN1 0.514% [at 11.4 µM]
O=C(O)CCC(=O)c1ccc(Cl)cc1 18.6% [at 11.4 µM]
Cc1ccccc1-c1nc(-n2ccnc2)c2ccccc2n1 -7.55% [at 2.29 µM]
S=C(Nc1ccc2c(c1)Cc1ccccc1-2)Nc1ccc2c(c1)Cc1ccccc1-2 1.69% [at 11.4 µM]
CC(C)(C)NC[C@H](O)COc1cccc2c1CCC(=O)N2 8.94% [at 25.6 µM]
Clc1ccccc1C(Nc1ncccn1)Nc1ncccn1 4.43% [at 11.4 µM]
COc1cccc([C@@H]2Oc3ccc(OC)cc3C(=O)[C@H]2O)c1 -9.12% [at 11.4 µM]
